Inconclusive results are not listed. Calls of active or inactive are those of the source. The call rests on the fitted dose curve; in most records, active means well fitted curve in the direction sought with a large enough effect; inconclusive means small, poorly fitted or top-dose-only effect, or another doubt; inactive means no such curve, though single readings can be large; an effect the other way counts as inactive or inconclusive.
Key:
[1] = target: Voltage-gated inwardly rectifying potassium channel KCNH2 (Homo sapiens) (UniProt Q12809); assay: qHTS Assay for Small Molecule Inhibitors of the Human hERG Channel Activity (AID 588834);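 further: lower thallium flux fluorescence means stronger hERG block; nearly all actives have a fitted effect of over 50% in size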; further: potency means the concentration at half of the fitted maximal effect
Chain of Voltage-gated inwardly rectifying potassium channel KCNH2 (Homo sapiens) (Q12809 whole entry, looked up): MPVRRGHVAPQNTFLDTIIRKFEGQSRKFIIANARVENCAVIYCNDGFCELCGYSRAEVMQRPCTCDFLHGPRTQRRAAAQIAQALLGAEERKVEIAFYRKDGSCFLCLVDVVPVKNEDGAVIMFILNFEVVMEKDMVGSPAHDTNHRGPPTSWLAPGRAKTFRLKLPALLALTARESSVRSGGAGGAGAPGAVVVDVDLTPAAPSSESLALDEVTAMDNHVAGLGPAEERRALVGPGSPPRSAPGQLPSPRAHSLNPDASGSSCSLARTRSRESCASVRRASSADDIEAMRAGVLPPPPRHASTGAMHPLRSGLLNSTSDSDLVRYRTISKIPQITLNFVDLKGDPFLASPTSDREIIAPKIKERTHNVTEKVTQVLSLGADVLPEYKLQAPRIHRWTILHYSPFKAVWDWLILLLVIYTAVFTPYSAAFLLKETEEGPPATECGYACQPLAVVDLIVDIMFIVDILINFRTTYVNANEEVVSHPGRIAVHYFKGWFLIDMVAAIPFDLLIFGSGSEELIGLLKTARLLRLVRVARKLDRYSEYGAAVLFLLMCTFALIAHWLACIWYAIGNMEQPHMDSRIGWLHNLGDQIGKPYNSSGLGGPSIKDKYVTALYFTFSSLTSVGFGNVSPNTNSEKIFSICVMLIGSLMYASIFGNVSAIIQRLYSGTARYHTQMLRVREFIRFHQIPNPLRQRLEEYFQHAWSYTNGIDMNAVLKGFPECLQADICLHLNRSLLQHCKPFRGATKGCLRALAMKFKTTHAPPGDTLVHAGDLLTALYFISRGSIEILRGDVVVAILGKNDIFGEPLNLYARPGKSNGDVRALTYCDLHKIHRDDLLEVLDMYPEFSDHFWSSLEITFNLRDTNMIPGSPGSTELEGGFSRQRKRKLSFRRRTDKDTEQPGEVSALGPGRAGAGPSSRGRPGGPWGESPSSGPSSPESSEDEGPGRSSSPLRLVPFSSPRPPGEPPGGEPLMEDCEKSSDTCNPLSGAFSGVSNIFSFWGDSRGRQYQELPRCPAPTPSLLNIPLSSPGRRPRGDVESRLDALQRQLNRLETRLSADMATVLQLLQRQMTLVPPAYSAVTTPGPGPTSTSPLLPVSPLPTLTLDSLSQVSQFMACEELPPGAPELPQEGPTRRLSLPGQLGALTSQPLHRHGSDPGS
Summary of the method: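 Concentration-response qHTS measuring drop in thallium-sensitive dye signal. U2OS cells carrying BacMam hERG; compound exposure ~10 min, then stimulation buffer and 2 min read at 1 sec intervals.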

[2] = target: Glutaminase kidney isoform, mitochondrial (Homo sapiens) (UniProt O94925); assay: qHTS for Inhibitors of Glutaminase (GLS): LOPAC Validation (AID 624146); further: nearly all actives have a fitted effect of over 60% in size; further: potency means the concentration at half of the fitted maximal effect
Chain of Glutaminase kidney isoform, mitochondrial (Homo sapiens) (O94925 whole entry, looked up, canonical isoform): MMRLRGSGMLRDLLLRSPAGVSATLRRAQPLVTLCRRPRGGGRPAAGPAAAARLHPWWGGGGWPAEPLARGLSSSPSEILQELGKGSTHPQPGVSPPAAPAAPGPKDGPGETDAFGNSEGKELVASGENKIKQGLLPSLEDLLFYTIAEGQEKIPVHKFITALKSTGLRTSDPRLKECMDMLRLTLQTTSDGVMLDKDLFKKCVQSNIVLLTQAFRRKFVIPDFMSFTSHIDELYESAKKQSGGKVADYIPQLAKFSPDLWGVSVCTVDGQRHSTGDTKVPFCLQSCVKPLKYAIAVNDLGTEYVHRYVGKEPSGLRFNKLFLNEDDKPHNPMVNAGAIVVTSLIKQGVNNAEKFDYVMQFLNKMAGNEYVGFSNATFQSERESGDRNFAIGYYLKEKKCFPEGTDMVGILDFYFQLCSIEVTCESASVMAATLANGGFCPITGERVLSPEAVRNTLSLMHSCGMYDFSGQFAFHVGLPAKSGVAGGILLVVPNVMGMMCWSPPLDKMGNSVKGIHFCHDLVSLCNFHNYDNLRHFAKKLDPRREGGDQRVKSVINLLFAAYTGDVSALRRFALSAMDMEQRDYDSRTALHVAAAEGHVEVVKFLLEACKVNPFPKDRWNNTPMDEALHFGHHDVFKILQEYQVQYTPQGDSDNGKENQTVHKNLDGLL
Summary of the method: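 hKGA in 45 mM KH2PO4 pH 8.2, 0.02% Tween-20 with pin-transferred compounds; 1 mM L-glutamine (stock) plus glutamate oxidase/HRP/Amplex Red coupling added. Fluorescence read initially and after 30 min at RT.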

[3] = qHTS of Trypanosoma Brucei Inhibitors: LOPAC Validation (AID 624147)
Summary of the method: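 In this concentration-response screen, enzyme-free wells defined baseline while DMSO plates tracked drift. Each reaction combined TbPYK, substrate, compound and 130 uM ADP for 45 min at room temperature. Kinase-Glo Plus luminescence gave the signal.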

[4] = target: Glucagon-like peptide 1 receptor (Homo sapiens) (UniProt P43220); assay: qHTS of GLP-1 Receptor Agonists: LOPAC Validation (AID 624148);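 further: higher luminescence signal means agonism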
Chain of Glucagon-like peptide 1 receptor (Homo sapiens) (P43220 whole entry, looked up): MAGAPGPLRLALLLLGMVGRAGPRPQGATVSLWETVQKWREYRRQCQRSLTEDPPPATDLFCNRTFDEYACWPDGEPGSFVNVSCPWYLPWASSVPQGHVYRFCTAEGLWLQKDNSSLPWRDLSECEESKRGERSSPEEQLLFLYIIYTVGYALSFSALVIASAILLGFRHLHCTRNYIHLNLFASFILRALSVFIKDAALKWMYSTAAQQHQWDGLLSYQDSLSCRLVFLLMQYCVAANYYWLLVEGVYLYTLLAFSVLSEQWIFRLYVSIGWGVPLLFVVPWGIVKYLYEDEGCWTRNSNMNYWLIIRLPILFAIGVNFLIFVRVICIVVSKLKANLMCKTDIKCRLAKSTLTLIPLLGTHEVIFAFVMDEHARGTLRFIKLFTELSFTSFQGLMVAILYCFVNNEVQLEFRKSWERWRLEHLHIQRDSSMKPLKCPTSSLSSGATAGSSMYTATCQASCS
Summary of the method: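 HEK293 cells stably co-expressing a cAMP-responsive luciferase reporter and a hypersensitive GLP-1R were plated 12 h at 37 °C and exposed to compounds for 4-6 hr at 37 °C, 5% CO2. Luminescence was read 12 min after adding detection reagent.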

[5] = qHTS of Nrf2 Activators: LOPAC Validation (AID 624149)
Summary of the method: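 Luminescence read-out of ARE-luciferase activation: AREc32_Fluc cells treated with compounds for 24 hr at 37 deg C, then lysed with Steady-Glo for 30 min at room temperature before reading.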

[6] = HTS Assay for Allosteric Antagonists of the Human D2 Dopamine Receptor: Hit Validation in HTRF (AID 624455);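 further: stable D1 dopamine receptor cell line scored for blocking the D1 response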
Summary of the method: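 First, antagonism was screened by calcium flux in a force-coupled, inducible Hek293 Trex D2 line challenged with EC80 dopamine. Hits then went into an HTRF assay in cells stably expressing D1, testing inhibition of the D1 response.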

Measured: Potency

c1ccc2nc(C3=NCCN3)ccc2c1
inactive: all assays above

O=C(O)c1ccccc1Nc1ccccc1
inactive: all assays above

O=C(O)C1=CCCNC1
inactive: all assays above

CC1CCN=C(N)S1 (stereo not given)
inactive: all assays above

N#C/C(=C\c1ccc(O)c(O)c1)C(=O)NCCCNC(=O)/C(C#N)=C/c1ccc(O)c(O)c1
inactive: all assays above

C#CC(N)CCC(=O)O (stereo not given)
inactive: all assays above

Clc1nccc2c1ccc1ccccc12
inactive: all assays above

N#C/C(=C\c1ccc(O)c(O)c1)C(=O)NCCc1ccccc1
active: [1] 3.98 µM | [2] 1.12 µM
inactive: all other assays above

O=C(O)C1=CC(=C(c2ccc(O)c(C(=O)O)c2)c2ccc(O)c(C(=O)O)c2)C=CC1=O
inactive: all assays above

O=C(OCCN1CCOCC1)C1(c2ccccc2)CCCCC1
inactive: all assays above

COc1ccccc1N1CCN(CCCCN2C(=O)c3ccccc3C2=O)CC1
active: [1] 2.24 µM
inactive: all other assays above

Nc1ccc(-c2ccc3ccccc3n2)cc1
inactive: all assays above

NCCC1CCCC(CCN)N1 (stereo not given)
inactive: all assays above

NC1(C(=O)O)CCCCC1
inactive: all assays above

COc1cc(C(O)CO)ccc1O (stereo not given)
active: [2] 4.47 µM
inactive: all other assays above

NC(=O)CC[C@H](N)C(=O)O
inactive: all assays above

COCc1nc2c([nH]1)c(=O)n(C)c(=O)n2CC(C)C
inactive: all assays above

O=C(O)C1=CCNCC1
inactive: all assays above

COc1cc(CC(=O)O)ccc1O
active: [2] 2.82 µM
inactive: all other assays above

NCCCCN=C(N)N
inactive: all assays above

CC(N)(Cc1ccc(O)c(O)c1)C(=O)O (stereo not given)
inactive: all assays above

COc1ccc(C(=O)NCc2cccnc2)cc1C(=O)NCc1cccnc1
inactive: all assays above

O=c1[nH]c2cc(Cl)ccc2c(O)c1-c1ccc(Oc2ccccc2)cc1
inactive: all assays above

NC(N)=NC(N)=Nc1cccc(Cl)c1
active: [1] 8.91 µM
inactive: all other assays above

CO/N=C(\C(=O)N[C@@H]1C(=O)N2C(C(=O)O)=C(CSc3nc(=O)c(O)nn3C)CSC12)c1csc(N)n1 (stereo not given in full)
inactive: all assays above
